The values that follow come from PubChem BioAssay AID602439 (Southern Research Specialized Biocontainment Screening …, 2012).

Entries with a potency or affinity are not part of this list. The source made the active and inactive calls. No rule for the calls is given here.

A short description of this assay: viability of Vero 76 cells – cell-based, set 3, cytotoxicity control, dose response (AID 602439). The settings on record: Vero 76 cell viability; series mostly up to 50 µM.
For the molecule `CC(C)N1CCN(Cc2nc3ccc([N+](=O)[O-])cc3c(=O)n2-c2ccccc2F)CC1`, the call was inactive.

`O=c1c2cc([N+](=O)[O-])ccc2nc(CN2CCOCC2)n1-c1ccccc1F`: the result was inactive.

In the case of `O=C(Cc1cccs1)Nc1nccs1`, the result was inactive.

On to `CN(C(=O)Cc1cccs1)c1nc2c(s1)CCCC2`, for which the outcome was inactive.

In the case of `CCN1CCN(Cc2nc3ccc([N+](=O)[O-])cc3c(=O)n2-c2ccccc2F)CC1`, the molecule was classed as inactive.

As to `CN1CCN(Cc2nc3ccc([N+](=O)[O-])cc3c(=O)n2-c2ccccc2F)CC1`, the outcome was inactive.

Take `O=C(Cc1cccs1)Nc1nc2ccccc2s1`: the molecule was called inactive.

Turning to `O=C(Cc1ccccc1)Nc1nc2c(s1)CCCC2`, the outcome was inactive.
